Here are results for seven compounds from PubChem BioAssay (NCATS).

Assay [1] is described as follows: Cell Viability - H-4-II-E (AID 543).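 Note: cells exposed to compound for 40 hours; nearly all actives have a fitted effect of over 35% in size.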 Note: potency is the fitted concentration of half-maximal effect. In a few lines:
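CellTiter-Glo luminescence (intracellular ATP) measured after 40 h compound exposure at 37 °C in H-4-II-E rat hepatoma cells seeded at 1500/well. Values are AC50s fitted with the standard Hill equation.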

A short description of assay [2]: Cell Viability - SH-SY5Y (AID 544).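 Note: cells exposed to compound for 40 hours; nearly all actives have a fitted effect of over 55% in size.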 Note: potency is the fitted concentration of half-maximal effect. To be noted: SH-SY5Y neuroblastoma cell viability; viability change, negative = cytotoxic: at 92.2 µM (top of the series). In a few lines: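 Cytotoxicity measured via ATP-dependent luciferase luminescence (CellTiter-Glo) following 40 h, 37 °C exposure of 1500 SH-SY5Y cells per well. Concentration-response data were fitted with the standard Hill equation to give AC50.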

The nature of assay [3]: Cellular Toxicity (caspase-3) Jurkat (AID 655).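 Note: cells exposed to compound for 16 h at 37 °C before reading.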 As to conditions: Jurkat caspase-3 activation, luminescence; caspase-3 activation: at 92.2 µM (top of the series), DMSO = 0%, tamoxifen = 100%. In a few lines:
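Jurkat cells (5000/well) in complete medium exposed 16 h at 37 C; caspase-3/7 activity read by Caspase-Glo luminescence after 20 min at room temperature. Normalized to DMSO and 100 uM tamoxifen; AC50 from Hill fits.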

Assay [4] can be described thus: Cell Viability - LYMP2-001 (AID 921).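 Note: 0% = DMSO only and full inhibition = tetraoctylammonium bromide control wells; nearly all actives have a fitted effect of over 70% in size.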 In a few lines: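 Human lymphoblastoid LYMP2-001 cells, 2500 per well, in complete medium, treated 24 h at 37 C. Viability from cellular ATP by CellTiter-Glo luminescence; AC50 from Hill-equation fits of qHTS concentration-response.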
Assay [5] in a line: MultiTox-Fluor Cytotoxicity Assay - LYMP1-003 - Live Cells (AID 962).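 Note: 0% = DMSO only and full loss = 92 µM tetraoctylammonium bromide; cytotoxic hits lower the live-cell protease signal.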 In a few lines:
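Live-cell protease activity (GF-AFC substrate, 405/510 nm, 60 min at room temperature) after 16 h, 37 C compound exposure of human lymphoblastoid LYMP1-003 cells; concentration-response fitted to the Hill equation for AC50.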

A short description of assay [6]: Cell Viability - LYMP2-004 (AID 966).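 Note: plate controls were DMSO only for no effect and tetraoctylammonium bromide control for full effect; nearly all actives have a fitted effect of over 65% in size.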 In a few lines: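 AC50 values come from Hill modelling of concentration-dependent loss of intracellular ATP, measured by CellTiter-Glo luminescence. Human LYMP2-004 lymphoblastoid cells (2500/well) were exposed to compound for 24 h at 37 C.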
A short description of assay [7]: Cell Viability - LYMP2-015 (AID 971).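 Note: 0% = DMSO only and full effect = 92 µM tetraoctylammonium bromide; nearly all actives have a fitted effect of over 55% in size.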 In a few lines:
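Cytotoxicity readout: decrease in intracellular ATP (CellTiter-Glo luminescence) in 2500 LYMP2-015 lymphoblastoid cells/well after 24 h compound exposure at 37 C. Concentration-response data fitted with the standard Hill equation to give AC50.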

Assay [8] can be described thus: Cell Viability - LYMP2-019 (AID 973).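 Note: 0% = DMSO alone and full effect = 92 µM tetraoctylammonium bromide; nearly all actives have a fitted effect of over 55% in size.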 In a few lines:
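AC50 values come from Hill-equation fits of luminescent intracellular ATP (CellTiter-Glo, 30 min, room temperature) following 24 h compound exposure at 37 C. Cells: LYMP2-019 lymphoblastoid line, 2500 per well, in complete culture medium.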

A short description of assay [9]: Cell Viability - LYMP2-021 (AID 974). Note: % is set by controls: 0 for no effect and ±100 for the full control effect; nearly all actives have a fitted effect of over 55% in size. In a few lines:
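AC50 values come from Hill-equation fits to CellTiter-Glo luminescence (ATP content), read after 24 hour compound exposure at 37 C of 2500 LYMP2-021 lymphoblastoid cells/well; tetraoctylammonium bromide as positive control.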

Assay [10] can be described thus: Cell Viability - LYMP2-025 (AID 976).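 Note: plate controls were DMSO only for no effect and tetraoctylammonium bromide control for full effect.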 In a few lines:
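Cytotoxicity read as loss of intracellular ATP (luciferase luminescence) after 24 h compound treatment at 37 C. Uses LYMP2-025 lymphoblastoid cells in 1536-well format; Hill-equation modelling gives AC50; tetraoctylammonium bromide as positive control.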

Assay [11] in a line: Cell Viability - LYMP2-006 (AID 978). Note: % is set by controls: 0 for no effect and ±100 for the full control effect; nearly all actives have a fitted effect of over 60% in size. In a few lines: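 Human lymphoblastoid cells (LYMP2-006), 2500/well in complete medium, were treated with compound for 24 hr at 37 C. Cellular ATP was read by CellTiter-Glo luminescence after 30 min, and AC50 values came from Hill-equation fits of concentration-response data.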
The nature of assay [12]: Cell Viability - LYMP2-007 (AID 979).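 Note: cells exposed to compound for 24 h before reading; 0% = DMSO only and the negative end = 92 µM tetraoctylammonium bromide; nearly all actives have a fitted effect of over 60% in size.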 In a few lines:
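AC50 values come from Hill-equation fits of luminescent intracellular ATP (CellTiter-Glo, 30 min, room temperature) following 24 h compound exposure at 37 C. Cells: LYMP2-007 lymphoblastoid line, 2500 per well, in complete culture medium.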

Assay [13] can be described thus: Cell Viability - LYMP2-014 (AID 983).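 Note: plate controls were DMSO only for no effect and 92 µM tetraoctylammonium bromide for full effect; nearly all actives have a fitted effect of over 50% in size.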 In a few lines:
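Intracellular ATP loss, read by luciferase luminescence, measures acute cytotoxicity after 24 h compound exposure of lymphoblastoid LYMP2-014 cells (2500/well, 37 C). Concentration-response data fitted to the Hill equation for AC50.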

Assay [14] can be described thus: Cell Viability - LYMP2-018 (AID 985).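 Note: plate controls were DMSO only for no effect and tetraoctylammonium bromide at 92 µM for full effect; nearly all actives have a fitted effect of over 50% in size.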 In a few lines: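 Viability read as CellTiter-Glo luminescence (cellular ATP) after 24 hr compound exposure at 37 C of 2500 LYMP2-018 lymphoblastoid cells/well, pre-plated 5 hr. Hill-equation modelling gave AC50.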
Assay [15] can be described thus: Cell Viability - LYMP2-020 (AID 986). In a few lines:
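Cytotoxicity in qHTS format: luminescent ATP readout from CellTiter-Glo after 24 h compound exposure at 37 C in complete medium. LYMP2-020 lymphoblastoid cells were seeded at 2500/well; concentration-response data fitted to the Hill equation for AC50.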

Assay [16] is described as follows: Cell Viability - LYMP2-022 (AID 987). In a few lines: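 Cytotoxicity read as decreased cellular ATP (CellTiter-Glo luminescence, 30 min room temperature) after 24 hours compound exposure of 2500 lymphoblastoid LYMP2-022 cells/well at 37 C. Concentration-response data fitted with standard Hill equation for AC50.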
A short description of assay [17]: Cell Viability - LYMP2-026 (AID 989). Note: % is set by controls: 0 for no effect and ±100 for the full control effect; nearly all actives have a fitted effect of over 50% in size. In a few lines:
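Cytotoxicity read as ATP-dependent luminescence (CellTiter-Glo, 30 min room temperature) after 24 h compound treatment at 37 C. LYMP2-026 lymphoblastoid line seeded at 2500 cells/well; AC50 derived by standard Hill equation.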

The nature of assay [18]: Cell Viability - LYMP1-002 - Assay at 40 hr (AID 994).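 Note: 0% = DMSO only and full inhibition = 92 µM tetraoctylammonium bromide; nearly all actives have a fitted effect of over 60% in size.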 In a few lines: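 Cytotoxicity was read as loss of cellular ATP (CellTiter-Glo luminescence) after 40 hr compound exposure at 37 C of 2500 LYMP1-002 lymphoblastoid cells per well. Concentration-response data were fitted with the standard Hill equation to give AC50.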
A short description of assay [19]: qHTS assay for small molecule agonists of retinoid X receptor alpha signaling (AID 588544). To be noted: HEK293T RXRa-UAS-bla, beta-lactamase reporter, 18 h; 530 nm emission. For orientation: Quantitative high-throughput screening tests each substance at several concentrations.
Assay [20] in a line: qHTS assay for small molecule antagonists of the retinoid-related orphan receptor gamma (ROR-gamma) signaling pathway - cell viability counter screen (AID 720652; active = well fitted curve in the direction sought with a large enough effect in the repeat runs; an effect the other way counts as inactive or inconclusive;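 note: compound exposure lasted 16 hr before ATP read; % is set by controls: 0 for no effect and ±100 for the full control effect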). In a few lines: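 Cytotoxicity counter screen: intracellular ATP (CellTiter-Glo luminescence) measured in the doxycycline-induced CHO RORE-luciferase reporter line after 16 hr compound exposure at 37 C, 5% CO2.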

Each structure is given as a SMILES string. Values joined by “and” are separate entries in the source; they are usually repeats but may differ in a detail not shown here. Equal values may be shown once. Inconclusive results are not listed. Active and inactive are the calls of the source. Unless noted, calls come from the whole dose curve; as a rule, active = well fitted curve in the direction sought with a large enough effect; inconclusive = small, poorly fitted or top-dose-only effect, or another doubt; inactive = no such curve, though single readings can be large; an effect the other way counts as inactive or inconclusive.

Regarding `CC(C)Br`, the Potency entry in assay [1], in [2], in assay [4], in assay [6], in [7] and in assay [8] was “inactive” throughout. Further, the Potency result in [9], in assay [10], in assay [11], in assay [12], in assay [13] and in assay [14] was “inactive” each time. For the same compound, the Potency result in assay [15], in assay [16], in [17], in assay [18] and in assay [20] was “inactive” each time. Besides, the caspase-3 activation in assay [3] was 0.12% (inactive). The call in assay [5] was inactive. Also, the max response in assay [19] is -8.42%.
With `C=COC(C)=O`, the Potency result in assay [1], in assay [2], in assay [4], in [6], in assay [7] and in assay [8] was “inactive” throughout. Moreover, the Potency entry in [9], in assay [10], in assay [11], in [12], in assay [13] and in [14] was “inactive” each time. In addition, the Potency entry in assay [15], in assay [16], in [17], in assay [18] and in assay [20] was “inactive” each time. Further, in assay [3], the caspase-3 activation was 1.08% (inactive). In [5], the compound was called inactive. Also, the max response in assay [19] is -12.6%.
Regarding `O=[N+]([O-])c1ccc(Cl)c(Cl)c1Cl`, the Potency entry in assay [1], in assay [2], in assay [4], in assay [6], in assay [7] and in assay [8] was “inactive” each time. For the same compound, the Potency entry in [9], in assay [10], in assay [11], in assay [12], in [13] and in assay [14] was “inactive” each time. In addition, the Potency entry in assay [15], in assay [16], in [17], in [18] and in [20] was “inactive” in each case. In addition, the caspase-3 activation in assay [3] is -0.417% (inactive). In addition, the result in [5] was inactive. In assay [19], the max response was 3.54%.
Regarding `OCC(Cl)CCl` (configuration not stated), the Potency entry in assay [1], in [2], in assay [4], in [6], in assay [7] and in assay [8] was “inactive” each time. In addition, the Potency result in [9], in [10], in assay [11], in [12], in assay [13] and in [14] was “inactive” throughout. For the same compound, the Potency result in assay [15], in [16], in assay [17], in assay [18] and in assay [20] was “inactive” throughout. Besides, the caspase-3 activation in assay [3] was 2.02% (inactive). Also, in [5], the outcome was inactive. Further, the max response in assay [19] is -11.4%.
As to `Nc1c(Cl)cc([N+](=O)[O-])cc1Cl`, the Potency entry in assay [2], in [4], in assay [6], in assay [7], in assay [8] and in assay [9] was “inactive” each time. Also, the Potency result in assay [10], in [11], in assay [12], in assay [13], in assay [14] and in [15] was “inactive” throughout. For the same compound, the Potency result in assay [16], in assay [17], in assay [18] and in assay [20] was “inactive” each time. In addition, the caspase-3 activation in assay [3] is 3.21% (inactive). For the same compound, the compound was called inactive in assay [5]. Moreover, the max response in [19] was -1.27% and -9.53%.
In the case of `C=CCc1cc(OC)c2c(c1)OCO2`, the Potency entry in assay [1], in assay [2], in assay [4], in assay [6], in assay [7] and in assay [8] was “inactive” each time. In addition, the Potency result in assay [9], in assay [10], in [11], in assay [12], in assay [13] and in [14] was “inactive” each time. The Potency entry in assay [15], in assay [16], in assay [17], in assay [18] and in assay [20] was “inactive” throughout. Also, the caspase-3 activation in [3] is -0.188% (inactive). Besides, in [5], the outcome was inactive. In [19], the max response was -17.2%.
On to `CCCCNC(=O)n1c(NC(=O)OC)nc2ccccc21`, for which the results for the Potency in [1] and in [2] were 5.01 µM (active) and 6.31 µM (active), respectively. For the same compound, in [3], the caspase-3 activation was 7.08% (inactive). In addition, the Potency entry in assay [4], in assay [6], in assay [7], in assay [8], in [9] and in assay [10] was “inactive” in each case. Further, the Potency result in [11], in assay [12], in assay [13], in [14], in assay [15] and in assay [17] was “inactive” each time. Also, the Potency result in assay [20] was “inactive”. Further, in assay [5], the compound was classed as inactive. Besides, in assay [19], the max response was found to be 14.8%.
